Measured values published in PubChem BioAssay (NCI).
The panel holds about 79,000 compounds, 15% with a hit somewhere; the sample as a whole holds those more often. Rule as the data show it: active = growth inhibition above about 70%; inactive = the rest.

Tests used:
[1] = NCI Yeast Anticancer Drug Screen. Data for the rad50 strain (AID 155);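 also: 0% = growth of vehicle-only cultures of the same strain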; details: S. cerevisiae rad50 strain growth inhibition; at 50.0 µM; hits give high values
Summary of the method: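 Cells are treated with compound, grown, and their growth is then scored against vehicle-only cultures of the same repair-deficient yeast strain.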

[2] = NCI Yeast Anticancer Drug Screen. Data for the mec2-1 strain (AID 157); details: S. cerevisiae mec2-1 strain, at 50.0 µM, hits give high values
Summary of the method: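 Mutant yeast (mec2-1) grown with compound; growth inhibition relative to vehicle control reported.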

[3] = NCI Yeast Anticancer Drug Screen. Data for the sgs1 mgt1 strain (AID 161);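 also: 0% = growth of cultures given vehicle only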; details: S. cerevisiae sgs1 mgt1 strain, at 50.0 µM, hits give high values
Summary of the method: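 Compounds are added to genetically altered yeast, and growth is compared with cultures given vehicle alone to give percent inhibition.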

[4] = NCI Yeast Anticancer Drug Screen. Data for the cln2 rad14 strain (AID 165);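 also: 0% = growth equal to vehicle treated cultures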; details: S. cerevisiae cln2 rad14 strain, at 50.0 µM, hits give high values
Summary of the method: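 Readout is yeast growth inhibition versus vehicle-treated controls, using a strain with cln2 and rad14 alterations exposed to compound.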

[5] = NCI Yeast Anticancer Drug Screen. Data for the bub3 strain (AID 167); details: S. cerevisiae bub3 mutant strain, at 50.0 µM, hits give high values
Summary of the method: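 Part of a panel of yeast mutants defective in DNA damage repair or cell cycle regulation. Each strain is grown with compound, and inhibition is calculated relative to solvent-treated cultures.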

[6] = NCI Yeast Anticancer Drug Screen. Data for the mlh1 rad18 strain (AID 175); details: S. cerevisiae mlh1 rad18 strain growth inhibition; at 50.0 µM; hits give high values
Summary of the method: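 Genetically defined yeast (DNA repair-deficient) exposed to compounds; growth inhibition determined relative to vehicle.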

Measured: growth inhibition

c1ccc(C(c2cccc3c2ccc2ccccc23)C(c2ccccc2)c2cccc3c2ccc2ccccc23)cc1 (centres undefined)
inactive: [1] 4.75% | [2] -9.6% | [3] -33.3% | [4] -19.6% | [5] -22.4% | [6] -12.7%

CC(=O)OC1C(=O)C2C(CC=C3CC(O)CC(O)C32C)C2CCC(C(C)C3CC(C)C(C)(C)O3)C12C (centres undefined)
inactive: [1] -31.3% | [2] -5.15% | [3] -29.8% | [4] -10.4% | [5] -10.8% | [6] -25.6%

C=C(/C=C/CCCC)NC(=O)OCc1ccccc1
inactive: [1] 13.4% | [2] 12.4% | [3] 8% | [4] -39.5% | [5] 1.25% | [6] 18.9%

Cc1cccc(NC(=O)CCl)c1C
inactive: [1] -18.1% | [2] -37.6% | [3] -7.65% | [4] 11.8% | [5] -21.9% | [6] -3.7%

Cc1nn(-c2ccc(Cl)cc2)c2c1c(=O)[nH]c1ccccc12
inactive: [1] 6% | [2] -3.45% | [3] 1% | [4] -24.6% | [5] -2.05% | [6] -5.05%

Cc1cc2nc(N)n[n+]([O-])c2cc1C
inactive: [1] 8.4% | [2] 7.35% | [3] 2% | [4] -6.25% | [5] 1% | [6] -24.9%

COc1nc(N)c2[nH]cnc2n1
inactive: [1] 0.95% | [2] 21.4% | [3] 2.05% | [4] 21.4% | [5] 5.15% | [6] 3.4%

COc1ccc2c(c1O)-c1c(OC)c(OC)cc3c1[C@H](C2)[N+](C)(C)CC3
inactive: [1] -9% | [2] -12.2% | [3] 11.2% | [4] 1.65% | [5] -1.1% | [6] -53.4%

CC(C)(CO)NC(=O)c1ccccc1Br
inactive: [1] -31.9% | [2] -11.7% | [3] -8.6% | [4] 1.55% | [5] -13.9% | [6] 7.8%

COC(=O)[C@@H](CO)NC(=O)OC(C)(C)C
inactive: [1] -27.6% | [2] -15% | [3] -24.1% | [4] 21.6% | [5] 9.4% | [6] -12.8%

CC(=O)c1cc2ccccc2n(O)c1=N
inactive: [1] -32.9% | [2] -10.8% | [3] -24% | [4] 17.1% | [5] -15.2% | [6] -17.3%

CCOC(=O)C(C(=O)CC(C)C)C(C)C (centres undefined)
inactive: [1] -15.9% | [2] -25.2% | [3] 1.1% | [4] -30.4% | [5] 2.95% | [6] -5.7%

C(=C/c1ccc(/C=C/C=C\c2ccccc2)cc1)/C=C/c1ccccc1
inactive: [1] -4.1% | [2] -2.25% | [3] 13.8% | [4] -50.6% | [5] -2.1% | [6] -12.2%

O=C(/C=C\c1ccccc1Cl)/C=C/c1ccccc1Cl
inactive: [1] 11.2% | [2] 2.75% | [3] -4.6% | [4] -42.3% | [5] -0.35% | [6] 11.8%

CCOC(=Nc1cccc2ccccc12)Nc1cccc2ccccc12
inactive: [1] -5.9% | [2] -6.95% | [3] -8.6% | [4] -25.2% | [5] -15.8% | [6] -6.65%

CC[N+](C)(CC)c1cccc(OC(=O)Nc2ccc(OC)cc2)c1
inactive: [1] 6% | [2] 5.25% | [3] 3.35% | [4] -5.7% | [5] 1.05% | [6] 14.3%

N#Cc1nc(NC(=O)c2ccccc2)sc1N
inactive: [1] -5.7% | [2] -29.9% | [3] -27.6% | [4] 11.2% | [5] 4.2% | [6] -10.2%

Cc1ccccc1-n1c(C)nc2cc(NCC(=O)c3ccccc3)ccc2c1=O
inactive: [1] 32.9% | [2] -9.8% | [3] -2.3% | [4] -0.5% | [5] -1.6% | [6] 4%

COC(=O)C12c3ccccc3C3C(c4ccccc41)C32 (centres undefined)
inactive: [1] 11.9% | [2] 13.5% | [3] 22.8% | [4] 17.6% | [5] 2.2% | [6] 20.6%
